Results on 41 compounds are retold here after PubChem BioAssay (NCI).

Assay [1] can be described thus: NCI Yeast Anticancer Drug Screen. Data for the rad50 strain (AID 155).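 Note: 0% = growth of vehicle-only cultures of the same strain.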 The conditions noted are these: S. cerevisiae rad50 strain growth inhibition; at 50.0 µM; stronger effect = higher value. In outline:
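Inhibition values express reduced yeast growth in compound-treated cultures relative to vehicle-treated controls.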

The nature of assay [2]: NCI Yeast Anticancer Drug Screen. Data for the mec2-1 strain (AID 157). Conditions: S. cerevisiae mec2-1 strain, at 50.0 µM, stronger effect = higher value. In outline:
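Vehicle-treated cultures served as reference for growth inhibition of compound-exposed mec2-1 yeast.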

The nature of assay [3]: NCI Yeast Anticancer Drug Screen. Data for the sgs1 mgt1 strain (AID 161).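 Note: 0% = growth of cultures given vehicle only.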 The conditions noted are these: S. cerevisiae sgs1 mgt1 strain, at 50.0 µM, stronger effect = higher value. In outline:
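Mutant yeast exposed to compound; growth scored against vehicle-only wells.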

The nature of assay [4]: NCI Yeast Anticancer Drug Screen. Data for the cln2 rad14 strain (AID 165).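 Note: 0% = growth equal to vehicle treated cultures.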 Conditions: S. cerevisiae cln2 rad14 strain, at 50.0 µM, stronger effect = higher value. In outline: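 Each compound was tested on cln2 rad14 yeast. Inhibition of growth was calculated against vehicle-exposed controls.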
The nature of assay [5]: NCI Yeast Anticancer Drug Screen. Data for the bub3 strain (AID 167). The conditions noted are these: S. cerevisiae bub3 mutant strain, at 50.0 µM, stronger effect = higher value. In outline: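 Steps: expose the mutant yeast strain to compound; grow alongside vehicle-treated cultures; measure growth; express inhibition against the vehicle cultures.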
A short description of assay [6]: NCI Yeast Anticancer Drug Screen. Data for the mlh1 rad18 strain (AID 175). The conditions noted are these: S. cerevisiae mlh1 rad18 strain growth inhibition; at 50.0 µM; stronger effect = higher value. In outline: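 Vehicle-treated cultures served as the reference for growth inhibition in a yeast strain carrying DNA damage repair alterations exposed to each compound.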

Compounds without any hit were thinned out: in the full panel of roughly 79,000, 15% have a hit. A number with no mark means an inactive call. Activity calls are given as the source filed them. Cut-off read from the data, not from the text of the source: active = growth inhibition above about 70%; inactive = the rest.

`CSc1ccc(NC(=O)Nc2ccccc2F)cc1`: the growth inhibition in assay [1] was -7.65%; in assay [2], 19.1%; in assay [3], 17.2%; in assay [4], -20.5%; in assay [5], 39.5%; in assay [6] it was -9.15%.
In the case of `CC(CCc1cccc2ccccc12)C(=O)O` (stereo unspecified), the growth inhibition in assay [1] was 29.6%; in assay [2], 30.4%; in assay [3] it was 28.9%; in assay [4] it was 26.1%; in assay [5], 30.3%; in assay [6], 43.3%.
Consider `CCOC(=O)Nc1cc2c(c(N)n1)N=C(c1ccc(OC)cc1)CN2`, for which the growth inhibition in assay [1] was 33.1%; in assay [2] it was -6.75%; in assay [3], 24.5%; in assay [4] it was 30%; in assay [5], 21.5%; in assay [6], 11.2%.
On to `CCS(=O)(=O)/C=C/c1cccnc1`, for which the growth inhibition is 0.45% in assay [1]; -4.8% in assay [2]; -11.4% in assay [3]; -51.5% in assay [4]; 3.05% in assay [5]; 9.5% in assay [6].
As to `COC1(OC)c2no[n+]([O-])c2CCC1O` (stereo unspecified), the growth inhibition in assay [1] was -6.6%; in assay [2] it was -17.4%; in assay [3], -24.1%; in assay [4], 10%; in assay [5] it was 4%; in assay [6] it was -4.45%.
As for `CC(=O)NNC(=S)N/C=C(\C#N)S(=O)(=O)c1ccc(C)cc1`, the growth inhibition in assay [1] was -44.5%; in assay [2], -26.4%; in assay [3] it was -35.5%; in assay [4] it was -61.3%; in assay [5], -25.8%; in assay [6], -37.6%.
Regarding `O=c1cc(Nc2ccc(Cl)cc2)[nH]c(=O)[nH]1`, the growth inhibition in assay [1] was -1.45%; in assay [2], -5.45%; in assay [3], -5.55%; in assay [4] it was -61.9%; in assay [5] it was 6.2%; in assay [6], -7.65%.
As for `Cc1cn(C2CC(O)C(COC(=O)C(C)(C)C)O2)c(=O)[nH]c1=O` (stereo unspecified), the growth inhibition in assay [1] was 16.9%; in assay [2] it was -0.35%; in assay [3], 3.85%; in assay [4], -0.1%; in assay [5], -18.5%; in assay [6] it was -47.5%.
Turning to `CC(=O)O[C@]12CCCCCC1C1(O)C(O)CCC[C@H]12` (stereo partly specified), the growth inhibition in assay [1] was -29.4%; in assay [2] it was -19.9%; in assay [3], -54.8%; in assay [4], 17.6%; in assay [5], -26.1%; in assay [6], -47.3%.
As for `O=[N+]([O-])c1cccc(/C=C/COc2ccccc2)c1`, the growth inhibition was -1.35% in assay [1]; -10.4% in assay [2]; -10.8% in assay [3]; -48.7% in assay [4]; 10.6% in assay [5]; -18.9% in assay [6].
For `COc1ccc(-c2cc(-c3ccc(Cl)cc3)on2)cc1`, the growth inhibition is -15.1% in assay [1]; 11.2% in assay [2]; -4.55% in assay [3]; -35.8% in assay [4]; 10.6% in assay [5]; -11.4% in assay [6].
Take `Cc1cc2nnn(C3CCCCO3)c2cc1C` (stereo unspecified): the growth inhibition in assay [1] is 3.25%; in assay [2], -12.9%; in assay [3], -17.9%; in assay [4], -15.8%; in assay [5], 12.8%; in assay [6], -31.7%.
Turning to `O=C(NCC(CC(NC(=O)c1ccccc1)C(=O)O)NC(=O)c1ccccc1)c1ccccc1` (stereo unspecified), the growth inhibition in assay [1] was -20.5%; in assay [2], -4.85%; in assay [3], -11.4%; in assay [4], 16%; in assay [5], -5.9%; in assay [6], 0.9%.
In the case of `Cc1ccc(C(C(=O)O)C(Cl)(Cl)Cl)cc1` (stereo unspecified), the growth inhibition is 6.7% in assay [1]; -11% in assay [2]; -0.75% in assay [3]; 0.7% in assay [4]; -6.45% in assay [5]; 4.65% in assay [6].
For the compound `Cc1cc(C)c(NC(N)=S)cc1C`, the growth inhibition in assay [1] was 7.65%; in assay [2] it was -23.2%; in assay [3], -5.35%; in assay [4] it was -7.7%; in assay [5] it was -5.55%; in assay [6], 7.55%.
On to `CN(C)C(=O)NCc1cccnc1`, for which the growth inhibition in assay [1] was -21.8%; in assay [2], 10.9%; in assay [3] it was 0.35%; in assay [4], -78.2%; in assay [5] it was -3.45%; in assay [6] it was -10.7%.
`Cc1ccc([N+](=O)[O-])c(P(=O)(O)O)c1`: the growth inhibition in assay [1] was 12.6%; in assay [2], 13%; in assay [3], -14.7%; in assay [4] it was -3.45%; in assay [5] it was 3.4%; in assay [6], -12.2%.
Turning to `CC(=O)Nc1cccc(/C=C/C=C/c2cccc([N+](=O)[O-])c2)c1`, the growth inhibition was 89.3% (active) in assay [1]; 91.2% (active) in assay [2]; 93.5% (active) in assay [3]; 81.1% (active) in assay [4]; 91.3% (active) in assay [5]; 91.2% (active) in assay [6].
Consider `O=C(NCC1CC1)NC(=O)c1ccccc1F`, for which the growth inhibition is -4.3% in assay [1]; -34.6% in assay [2]; -14.3% in assay [3]; 16.6% in assay [4]; -10.6% in assay [5]; -16.9% in assay [6].
Take `O=S(CCCl)c1ccccc1` (stereo unspecified): the growth inhibition is -8.3% in assay [1]; -13.2% in assay [2]; 3.35% in assay [3]; 10.4% in assay [4]; -7.05% in assay [5]; 4.9% in assay [6].
Take `C=C1C(=O)O[C@@H]2C[C@]3(C)[C@@H](C[C@H]12)[C@](C)(O)CC[C@@H]3O`: the growth inhibition in assay [1] was 5.65%; in assay [2] it was -10.1%; in assay [3], 1.5%; in assay [4], -37.5%; in assay [5], 7.5%; in assay [6], 0.3%.
For `CCC1=CCC(P(=O)(c2ccccc2)c2ccccc2)CC1C` (stereo unspecified), the growth inhibition in assay [1] was -28.8%; in assay [2], -16.4%; in assay [3] it was -0.15%; in assay [4], 12.6%; in assay [5], 0.15%; in assay [6], -19.8%.
In the case of `O=C1/C(=C/C=C/c2ccccc2)CCC1CNc1ccc(Br)cc1` (stereo unspecified), the growth inhibition is -20.2% in assay [1]; -11.7% in assay [2]; -17.8% in assay [3]; 16.9% in assay [4]; -15.4% in assay [5]; 9.5% in assay [6].
For `C=CCc1c(O)c2ccccc2[nH]c1=O`, the growth inhibition was -5.35% in assay [1]; 15.6% in assay [2]; -25.9% in assay [3]; 12.7% in assay [4]; 4.45% in assay [5]; 1.5% in assay [6].
For the compound `N#CCc1csc(-c2ccccc2)n1`, the growth inhibition in assay [1] was 26.6%; in assay [2], 16.8%; in assay [3], 6.2%; in assay [4] it was 15.2%; in assay [5], 1.55%; in assay [6], 27%.
Consider `CCN(CC)C(=O)COc1ccc(Cl)cc1`, for which the growth inhibition is 2.05% in assay [1]; -7.75% in assay [2]; -5.55% in assay [3]; -41.7% in assay [4]; -26.6% in assay [5]; -20.7% in assay [6].
`c1c[nH]c(C2=NCCCCC2)c1`: the growth inhibition was 1.85% in assay [1]; -6.95% in assay [2]; 2.2% in assay [3]; -3% in assay [4]; -5.2% in assay [5]; -29.1% in assay [6].
Turning to `NC(=O)c1nc(C2OC(CO)C(O)C2O)cs1` (stereo unspecified), the growth inhibition was -0.7% in assay [1]; -1.2% in assay [2]; -2.25% in assay [3]; -27.9% in assay [4]; 6.75% in assay [5]; 0.15% in assay [6].
As to `O=C1NC(=O)C(Cc2ccco2)N1` (stereo unspecified), the growth inhibition was 10.8% in assay [1]; 6.7% in assay [2]; -7.85% in assay [3]; -20.6% in assay [4]; -35.5% in assay [5]; -5.2% in assay [6].
As for `CCCN/C=C1\CC(=O)N(C)C1=O`, the growth inhibition is 5.15% in assay [1]; 8.45% in assay [2]; 2.5% in assay [3]; -33.7% in assay [4]; 6.4% in assay [5]; 11.2% in assay [6].
For the compound `Cc1ccc(C(=O)c2ccccc2C(=O)O)cc1C`, the growth inhibition is 4.35% in assay [1]; -4.35% in assay [2]; -17.9% in assay [3]; -18.4% in assay [4]; 9.2% in assay [5]; -18.6% in assay [6].
As to `Nc1nnnn1C1CCCCC1`, the growth inhibition was 9.3% in assay [1]; 3.8% in assay [2]; -4.65% in assay [3]; -8.65% in assay [4]; -11.3% in assay [5]; 20.9% in assay [6].
As for `N#CC(/C(=N/NC(=O)C(=O)NN)C(=O)NC12CC3CC(CC(C3)C1)C2)c1ccccc1` (stereo unspecified), the growth inhibition in assay [1] was 16.1%; in assay [2], 10.8%; in assay [3] it was 1%; in assay [4], 1.4%; in assay [5], 30.6%; in assay [6], -2.05%.
Consider `COc1ccc2c3c(ccc2c1)C1C(=O)OC(=O)C1CC3` (stereo unspecified), for which the growth inhibition in assay [1] was -2.6%; in assay [2], 8.6%; in assay [3], 6.5%; in assay [4], -36.6%; in assay [5] it was -5.95%; in assay [6], 11.2%.
Regarding `Nc1ncc2c(n1)CSCC2=O`, the growth inhibition in assay [1] was -9.4%; in assay [2], 27.7%; in assay [3], 14.1%; in assay [4], -2.7%; in assay [5] it was 16.9%; in assay [6], 12%.
As to `CCN(CC)CCN1C(=O)C2C3C=CC(C3)C2C1=O` (stereo unspecified), the growth inhibition in assay [1] was -15.1%; in assay [2], -15.4%; in assay [3] it was 3.25%; in assay [4], -14.9%; in assay [5], -3.25%; in assay [6], -14.9%.
For `O=C1CCCCCCCCCCC1Br` (stereo unspecified), the growth inhibition in assay [1] was 43.2%; in assay [2], 3.15%; in assay [3], 34.4%; in assay [4], 31.9%; in assay [5], 23.3%; in assay [6] it was 21.4%.
For the compound `COc1ccc(C(=O)c2ccccc2)c(O)c1OC`, the growth inhibition in assay [1] is -12.9%; in assay [2] it was -5.95%; in assay [3], -2.35%; in assay [4], -0.75%; in assay [5] it was 45.8%; in assay [6], 10.3%.
Turning to `N/N=C(/Cc1nc2ccc(C(=O)c3ccccc3)cc2[nH]c1=O)C(=O)Nc1ccc([N+](=O)[O-])cc1[N+](=O)[O-]`, the growth inhibition in assay [1] was 23.4%; in assay [2], 13.2%; in assay [3], -3.6%; in assay [4], -47.8%; in assay [5] it was 5.2%; in assay [6], 15.6%.
Consider `CCCCOC(=O)C(=O)C(CC(CC)C(=O)c1ccccc1)C(=O)C=C(C)C` (stereo unspecified), for which the growth inhibition in assay [1] is -28.9%; in assay [2] it was -8.5%; in assay [3] it was -9.55%; in assay [4] it was -15.2%; in assay [5] it was -13.6%; in assay [6] it was 15.2%.
With `CCCCCCCSCC(O)COC(c1ccccc1)(c1ccccc1)c1ccccc1` (stereo unspecified), the growth inhibition is -17.5% in assay [1]; -28.6% in assay [2]; -29.6% in assay [3]; -20% in assay [4]; -21.5% in assay [5]; -20.6% in assay [6].
